Laboratory results from PubChem BioAssay.

System: not listed separately
Assay: small-molecule microarray binders of probe aNog, primary screen, biochemical, biotinylated probe, 635/667 nm fluorescence (AID 1115);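 further: probe is biotinylated aNog protein used at 0.15 µg/mL for 1 h at 4 C; z-score combines 667 nm fluorescence of each spot with its signal to noise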
Conditions: higher = more signal

Compound	composite z-score
O=C1C2C=CC(C(O)c3cccc4ccccc34)N(Nc3ccccc3F)C2C(=O)N1c1ccccc1 (configuration not stated)	0.737
O=C(CS)NCCCCCCNC(=O)[C@@H]1C[C@@H]2C(=O)N[C@@H](Cc3ccccc3)C(=O)N2[C@@H]1c1cccc(OCCO)c1	0.0637
NC(=O)NCC#Cc1ccc2c(c1)[C@]1(C(=O)N2)[C@H](C(N)=O)[C@H]2C(=O)O[C@H](c3ccccc3)[C@H](c3ccccc3)N2[C@@H]1c1ccc(O)cc1	2.39
CCCC[C@@H]1C[C@H]1[C@@H](NC(=O)c1cccs1)c1ccc(-c2ccccc2)cc1	0.103
C=CCOC(=O)[C@H]1[C@@H]2C(=O)O[C@@H](c3ccccc3)[C@@H](c3ccccc3)N2[C@@H](c2ccc(OCCOC(=O)[C@@H]3C[C@@H]4C(=O)N[C@@H](CCCCNC(C)=O)C(=O)N4[C@@H]3c3ccc(O)cc3)cc2)[C@]12C(=O)Nc1ccccc12	0.45
CCCCCCc1nc(-c2ccc(OC)nc2)cc2c1[Si](C(C)C)(C(C)C)O[C@H]2c1ccccc1	-0.234
CC(C)C(CO)N1C(=O)[C@@H]2C3C(=O)OCCC/C=C\[C@H]3OC23C=CCN(CCN2CCOCC2)C(=O)[C@@H]13 (some centres not stated)	-0.238
C=C(COC)/C(=C/C[C@@H](OC(C)=O)c1ccc(OCCO)cc1)c1cnc2ccccc2c1	-0.1
CN(C)CCCCCCNC(=O)[C@@H]1C[C@@H]2C(=O)N[C@@H](Cc3ccccc3)C(=O)N2[C@@H]1c1ccc(O)cc1	0
Cc1nc2cc(Br)ccc2c(=O)o1	-0.483
COCCOC(=O)N1C(=O)[C@@]2(c3ccccc31)[C@H](c1ccc(O)cc1)N1[C@H](c3ccccc3)[C@H](c3ccccc3)OC(=O)[C@H]1[C@@H]2C(=O)Nc1nc2ccccc2s1	0.0308
COCC(=C=CC[C@@H](O)c1cccc(OCCO)c1)C[C@@H](O)c1ccccn1	-0.388

Biological target: Torsin-1A-interacting protein 1 (Homo sapiens) (UniProt Q5JTV8)
Assay: LAP1 binders from COS7 cell lysate, primary screen, small-molecule microarray, 635/667 nm fluorescence (AID 1116)
Conditions: COS7-hLAP1 lysate binding, 635 nm fluorescence, higher = more signal

Chain of Torsin-1A-interacting protein 1 (Homo sapiens) (Q5JTV8 whole entry, looked up): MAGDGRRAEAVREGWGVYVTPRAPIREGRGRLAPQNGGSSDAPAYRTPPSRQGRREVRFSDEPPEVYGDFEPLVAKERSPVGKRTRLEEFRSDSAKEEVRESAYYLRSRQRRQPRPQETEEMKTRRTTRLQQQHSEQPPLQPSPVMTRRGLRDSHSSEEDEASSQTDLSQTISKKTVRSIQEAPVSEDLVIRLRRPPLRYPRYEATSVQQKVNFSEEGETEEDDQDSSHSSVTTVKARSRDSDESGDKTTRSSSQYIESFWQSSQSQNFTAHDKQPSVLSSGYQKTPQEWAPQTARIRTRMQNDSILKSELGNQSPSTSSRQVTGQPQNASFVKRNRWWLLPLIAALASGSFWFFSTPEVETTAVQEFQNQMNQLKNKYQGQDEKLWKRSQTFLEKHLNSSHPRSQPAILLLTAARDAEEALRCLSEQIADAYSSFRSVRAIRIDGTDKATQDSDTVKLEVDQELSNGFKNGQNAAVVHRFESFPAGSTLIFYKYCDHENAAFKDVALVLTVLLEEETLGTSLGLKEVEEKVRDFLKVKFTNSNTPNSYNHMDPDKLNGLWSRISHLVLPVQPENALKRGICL

Compound	composite z-score
Cc1ccccc1C(O)C1C=CC2C(=O)N(c3ccccc3)C(=O)C2N1Nc1ccc(C(C)C)cc1 (configuration not stated)	0.0331
CCS[C@H]1[C@@H](C(=O)O)[C@H](c2ccc(C)cc2)N(S(=O)(=O)c2ccc(C)cc2)[C@@H]1CC	0.827
COc1cc(NN2C(C(O)c3ccco3)C=CC3C(=O)N(c4ccccc4)C(=O)C32)cc(OC)c1OC (configuration not stated)	1.05
CNS(=O)(=O)c1ccc(C)cc1	-0.312
O=C1N(Cc2ccccc2)c2ccccc2[C@@H]2OC(c3ccc(OCCCO)cc3)=N[C@]12CCS(=O)(=O)c1ccccc1	0.655
COc1cc2c(cc1O)C(C1CC1)N(Cc1sc3ccccc3c1Cl)CC2 (configuration not stated)	1.26
Oc1ccc2cc[n+](Cc3sc4ccccc4c3Cl)cc2c1	1.22
CC(C)N1C(=O)C[C@@](C(=O)NCC(F)(F)F)(c2ccc([N+](=O)[O-])cc2)[C@H]1c1ccc(CO)cc1	-0.0079
COCCCNC(=O)[C@@]1(C)c2ccccc2C(=O)N(C(C)C)[C@H]1c1ccc(CO)cc1	0.999
COCCOC(=O)N1C(=O)[C@@]2(c3cc(C#CCC(C(=O)OC)C(=O)OC)ccc31)[C@H](c1ccccc1OCCO)N1[C@H](c3ccccc3)[C@H](c3ccccc3)OC(=O)[C@H]1[C@@H]2C(=O)N1CCN(c2ncccn2)CC1	2.01
CCOC(=O)[C@H]1C/C=C/C[C@H](C(=O)OCC)C(=O)O[C@H]2[C@@H](OC)O[C@H](CO)[C@@H](OC(=O)c3c(OC)cccc3OC)[C@@H]2OC1=O	0.11
C=C(COC)/C(=C/C[C@@H](OC(=O)c1ccncc1)c1ccc(CO)o1)c1cc(C(=O)OC)ccc1OC	0.877
CC(C)N1C(=O)c2ccccc2[C@](C)(C(=O)NCCN2CCOCC2)[C@@H]1c1ccc(CO)cc1	0.143
COCCCNC(=O)[C@@H]1c2ccccc2C(=O)N(Cc2ccccc2Cl)[C@H]1c1ccc(CO)cc1	1.51
CC(C)NC(=O)[C@@]1(c2ccc([N+](=O)[O-])cc2)CC(=O)N(C2CCCCC2)[C@@H]1c1ccc(CO)cc1I	0.707
C=C(CCCC)/C(=C/C[C@H](OC(C)=O)c1ccccc1OCCO)c1cc(C(=O)OC)ccc1OC	0.233
COCCOC(=O)N1C(=O)[C@@]2(c3cc(C#Cc4ccc(OC)cc4)ccc31)[C@H](c1ccc(O)cc1)N1[C@H](c3ccccc3)[C@H](c3ccccc3)OC(=O)[C@H]1[C@@H]2C(=O)N1CCc2cc(OC)c(OC)cc2C1	0.796
O=C1C2C=CC(C(O)Cc3ccccc3)N(n3cnnc3)C2C(=O)N1Cc1ccccc1 (configuration not stated)	0.955

Compound	composite z-score
C=CC[C@]1(C(=O)NCc2ccccc2)N=C(c2ccc(OCCCO)cc2)O[C@H]1c1ccccc1N=[N+]=[N-]	1.44
CCOC(=O)C[C@H]1[C@H](OC(=O)c2ccc(C(=O)c3ccccc3)cc2)[C@@H](NC(=O)c2ccc3ccccc3n2)c2cc(OCCCO)ccc2N1C(=O)c1ccccc1	0.164
CN(C)C(=O)[C@@]1(CCS(=O)(=O)c2ccccc2)COC(c2ccc(OCCCO)cc2)=N1	2.75
COc1ccccc1CN1C(=O)c2ccccc2[C@@H](C(=O)NC2CC2)[C@@H]1c1ccc(CO)cc1	0.0469
COC(=O)[C@H](Cc1ccccc1)N[C@@H](/C=C/C1CC1)[C@H](O)Cc1ccccc1	0.729
O=C1C2C=CC(C(O)c3cccc4ccccc34)N(Nc3ccccc3F)C2C(=O)N1c1ccccc1 (configuration not stated)	1.4
O=C(CS)NCCCCCCNC(=O)[C@@H]1C[C@@H]2C(=O)N[C@@H](Cc3ccccc3)C(=O)N2[C@@H]1c1cccc(OCCO)c1	0.585
NC(=O)NCC#Cc1ccc2c(c1)[C@]1(C(=O)N2)[C@H](C(N)=O)[C@H]2C(=O)O[C@H](c3ccccc3)[C@H](c3ccccc3)N2[C@@H]1c1ccc(O)cc1	3.44
CCCC[C@@H]1C[C@H]1[C@@H](NC(=O)c1cccs1)c1ccc(-c2ccccc2)cc1	0.254
C=CCOC(=O)[C@H]1[C@@H]2C(=O)O[C@@H](c3ccccc3)[C@@H](c3ccccc3)N2[C@@H](c2ccc(OCCOC(=O)[C@@H]3C[C@@H]4C(=O)N[C@@H](CCCCNC(C)=O)C(=O)N4[C@@H]3c3ccc(O)cc3)cc2)[C@]12C(=O)Nc1ccccc12	0.622
CCCCCCc1nc(-c2ccc(OC)nc2)cc2c1[Si](C(C)C)(C(C)C)O[C@H]2c1ccccc1	-0.476
CC(C)C(CO)N1C(=O)[C@@H]2C3C(=O)OCCC/C=C\[C@H]3OC23C=CCN(CCN2CCOCC2)C(=O)[C@@H]13 (some centres not stated)	1.38
C=C(COC)/C(=C/C[C@@H](OC(C)=O)c1ccc(OCCO)cc1)c1cnc2ccccc2c1	0.174
CN(C)CCCCCCNC(=O)[C@@H]1C[C@@H]2C(=O)N[C@@H](Cc3ccccc3)C(=O)N2[C@@H]1c1ccc(O)cc1	1.32
Cc1nc2cc(Br)ccc2c(=O)o1	0.197
COCCOC(=O)N1C(=O)[C@@]2(c3ccccc31)[C@H](c1ccc(O)cc1)N1[C@H](c3ccccc3)[C@H](c3ccccc3)OC(=O)[C@H]1[C@@H]2C(=O)Nc1nc2ccccc2s1	1.33
COCC(=C=CC[C@@H](O)c1cccc(OCCO)c1)C[C@@H](O)c1ccccn1	1.15
